Test results reported in PubChem BioAssay.

Tests used:
[1] = target: Tumor necrosis factor receptor superfamily member 10B (Homo sapiens) (UniProt O14763); assay: viability loss of caspase-8 NB7 cells with TRAIL – with/without TRAIL, luminescence panel, confirmation (AID 651596); conditions: NB7 neuroblastoma + caspase-8, TRAIL sensitization, NB7 Caspase-8, with TRAIL, mean of runs, at 10 µM, stronger effect = higher value
[2] = as above; conditions: NB7 neuroblastoma + caspase-8, without TRAIL, NB7 Caspase-8, without TRAIL, mean of runs, at 10 µM

Sequence of Tumor necrosis factor receptor superfamily member 10B (Homo sapiens) (O14763 whole entry, looked up): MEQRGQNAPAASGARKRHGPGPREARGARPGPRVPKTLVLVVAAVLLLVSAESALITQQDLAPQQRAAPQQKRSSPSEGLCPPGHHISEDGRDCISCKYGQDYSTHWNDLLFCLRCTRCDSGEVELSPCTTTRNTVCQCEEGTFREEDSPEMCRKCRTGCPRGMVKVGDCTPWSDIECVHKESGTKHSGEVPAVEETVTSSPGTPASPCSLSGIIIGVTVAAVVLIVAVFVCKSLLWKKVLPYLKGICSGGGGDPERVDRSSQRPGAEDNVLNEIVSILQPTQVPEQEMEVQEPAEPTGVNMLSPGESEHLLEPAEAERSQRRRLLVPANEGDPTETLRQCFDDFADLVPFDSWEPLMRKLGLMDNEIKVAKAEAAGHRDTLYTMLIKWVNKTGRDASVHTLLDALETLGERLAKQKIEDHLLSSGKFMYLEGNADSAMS

| Compound | activity [1] [%] | activity [2] [%] |
| --- | --- | --- |
| O=C(N/N=C/c1cccc(NC(=O)c2ccc(Cl)cc2)c1)c1ccc(O)cc1 | 58.4 | 42 |
| CCCn1c(C)cc(C(=O)COC(=O)c2ccc[nH]c2=O)c1C | 49 | 49.6 |
| COc1ccc(/C=C/C(=O)c2ccc([N+](=O)[O-])o2)cc1 | 35.2 | 80.8 |
| O=c1c2sc(-c3ccccc3)cc2nc2n1CCC2 | 46.9 | 50 |
| CS(=O)(=O)c1nc(-c2ccc(Br)cc2)cc(-c2ccccc2)c1C#N | 94 | 98.9 |
| CC1(C)N=C(N)N=C(N)N1c1cccc(CC(=O)Nc2ccccc2)c1 | 77.8 | 85.3 |
| Cc1noc(N)c1C(=O)Nc1ccc(C(C)(C)C)cc1 | 46.1 | 48.9 |
| COC(=O)c1sc(NC(=S)NC(=O)c2ccccc2C)nc1C | 58 | 61.3 |
| FC(F)(F)c1nnc(-c2ccccc2)nc1Sc1ccc(Cl)cc1 | 42.7 | 46.2 |
| CC[C@@H](C)[C@H](CNC)NC[C@@H](Cc1cccc2ccccc12)NCCc1cccc(C(F)(F)F)c1 | 86.9 | 97.8 |
| COc1cc2c3nnc(-c4ccc(F)cc4)c-3cn(Cc3ccc(C)cc3)c2cc1OC | 24.2 | 60.6 |
| Cc1csc(N/N=C/c2ccccn2)n1 | 59.2 | 69.7 |
| CN1CC(=O)N2C(c3ccc(Cl)cc3)c3[nH]c4ccccc4c3C[C@H]2C1=O (some centres not stated) | 94.7 | 92.8 |
| CN(C)CCNC(=O)c1cc2c(s1)-c1ccc(Cl)cc1SC2 | 99 | 99.5 |
| O=C(NOCc1ccccc1)c1ccc(Cl)cc1Cl | 62.6 | 55.5 |
| CN(C)CCCN(C(=O)/C=C/c1cccs1)c1nc2c(F)cccc2s1 | 56.7 | 93 |
| N/C(=N\OC(=O)c1ccc(Cl)cc1)c1ccc(Cl)cc1 | 92.4 | 76.8 |
| CC1CCN(S(=O)(=O)c2ccc3c(c2)C(=NO)c2cc(S(=O)(=O)N4CCC(C)CC4)ccc2-3)CC1 | 98.2 | 99 |
| Cc1ccc(/C(N)=N/OC(=O)c2ccc(Cl)cc2Cl)cc1 | 97 | 96.7 |
| N=c1n(CC(=O)c2ccc(Br)s2)c2ccccc2n1Cc1ccccc1 | 20.9 | 20.6 |
| CC(=O)c1cc(F)ccc1OCC(=O)Nc1ccc2c(c1)OCO2 | 72.3 | 68.3 |
| COc1ccc(-c2cc3cc4c(cc3cn2)OCO4)cc1 | 60.3 | 52.8 |
| O=C(Oc1ccc2ccccc2c1Cl)N1CCCCCC1 | 20.1 | 12.2 |

| Compound | activity [1] [%] | activity [2] [%] |
| --- | --- | --- |
| Cc1ccc(-c2nc(NC(=O)c3nn(C)cc3[N+](=O)[O-])sc2C)cc1 | 97.6 | 99.3 |
| COc1ccc(NC(=O)c2ccc(OC)cc2)cc1 | 54.2 | 42.5 |
| CCN(CC)c1ccc(C(=O)OCc2cc(=O)oc3cc(O)ccc23)cc1 | 83.8 | 96 |
| Cc1cc(N)n2nc(-c3ccccc3)cc2n1 | 77.2 | 68.2 |
| Cc1ccc(-c2nc(-c3ccncc3)no2)c(Cl)c1 | 63 | 57.1 |
| O=C(NNC(=O)c1cc(OCC(F)(F)F)ccc1OCC(F)(F)F)c1cccc(C(F)(F)F)c1 | 50.6 | 44.2 |
| CCC[C@H](CN[C@@H](CNC)[C@H](C)CC)NCCc1cc(C(F)(F)F)cc(C(F)(F)F)c1 | 65.7 | 96.1 |
| c1ccc(-c2cc3cc4c(cc3cn2)OCO4)cc1 | 43.8 | 29 |
| Cc1ccc2nc(N(CCCN(C)C)C(=O)c3ccc(S(=O)(=O)N4CCc5ccccc5C4)cc3)sc2c1 | 55.4 | 68.3 |
| Cc1c(Cl)cccc1Nc1nc(N)nc(CSc2ncccn2)n1 | 91.8 | 92.3 |
| Cc1ccc(C(=O)COC(=O)c2ccc3c(c2)C(=O)N(c2cccc4ncccc24)C3=O)cc1 | 54.7 | 43.5 |
| O=C(NC1=NC2CCCCC2N1)c1ccccc1 (configuration not stated) | 62.8 | 52.1 |
| C/C(=N\Nc1nc2ccccc2s1)c1cccs1 | 52.8 | 30.2 |
| Nc1c2c(nc3sc4c(c13)CCCCC4)CCCCC2 | 48.1 | 47.8 |
| OC(c1cc(-c2cccc(Cl)c2)nc2ccccc12)C1CCCCN1 (configuration not stated) | 71.2 | 82.1 |
| COc1ccc2sc(N(CCCN(C)C)C(=O)c3ccc(S(=O)(=O)N4CCc5ccccc5C4)cc3)nc2c1 | 82.4 | 69.3 |
| Cc1ccc2nc(-c3ccccc3)nn2c1 | 83.9 | 80.3 |
| CC(C)c1ccc(-n2c(-c3ccccc3)c[n+]3c2CCc2ccccc2-3)cc1 | 77 | 75.5 |
| COC(=O)c1c(NC(=O)c2nc3ccccc3s2)sc2c1CC(C)(C)NC2(C)C | 87.8 | 98.3 |
| O=C(C[C@H]1C/C=C\C[C@H](NC(=O)OCC2c3ccccc3-c3ccccc32)C(=O)OC[C@H](Cc2ccccc2)NC1=O)N[C@H](CO)Cc1ccccc1 | 11.8 | -2.65 |
| COc1ccc(-c2cn3ccccc3n2)cc1[N+](=O)[O-] | 50.9 | 53 |
| O=C(Nc1nc2c(s1)CCCC2)c1ccc(Br)o1 | 73.7 | 88.6 |
| CCOc1ccc(-c2cc(C(=O)N/N=C/c3cccnc3)c3ccccc3n2)cc1 | 74.2 | 74.4 |

| Compound | activity [1] [%] | activity [2] [%] |
| --- | --- | --- |
| Clc1ccc(-c2nnc(SCc3ccon3)o2)c(Cl)c1 | 51.8 | 58.7 |
| Nc1c(-c2ccccc2)cnc2cc(-c3ccccc3)nn12 | 73 | 67.4 |
| Nc1nc(N)c2cc(Sc3ccc4ccccc4c3)ccc2n1 | 61 | 73.9 |
| N#Cc1c(NC(=O)c2ccccc2)sc2c1CCCCC2 | 46.5 | 49.6 |
| COc1ccc(N(C(=O)CCl)C(C(=O)NCCc2ccccc2)c2cccs2)cc1Cl (configuration not stated) | 98.3 | 99.1 |
| Cc1cc(NC(=O)c2cc3n(n2)C(C(F)(F)F)CC(c2ccco2)N3)no1 (configuration not stated) | -11.1 | -14.8 |
| O=C(N/N=C/c1ccc(Br)s1)c1ccccn1 | 44.5 | 46.6 |
| CCOC(=O)c1ccc(NC(=O)c2nc[nH]c2C(=O)NCCNC(=O)c2[nH]cnc2C(=O)Nc2ccc(C(=O)OCC)cc2)cc1 | 99.4 | 99.5 |
| CCN1CCN(Cc2ccc(NC(=O)c3cc(NC(=O)C(=O)c4c[nH]c5ccccc45)cc(OC)c3)cc2C(F)(F)F)CC1 | 82.2 | 77.7 |
| C=C1CC(COc2cc(=O)oc3ccccc23)(c2ccccc2)OC1=O (configuration not stated) | 89.5 | 96.5 |
| COc1ccc(NC(=O)N2CCc3ccccc32)cc1 | 64.4 | 64 |
| N#Cc1cc2c(nc1SCC(=O)Nc1nccs1)CCCCC2 | 67.8 | 69.2 |
| Cc1cc2[nH]c3c4ccccc4nc(C)c3c2cc1C | 99.5 | 99.8 |
| Nc1ccc(C(=O)Nc2nc3ccccc3s2)cc1 | 44.8 | 41 |
| COc1cccc2sc3ccc(C#CC4(O)CCCCC4)cc3c(=O)c12 | 46.1 | 45.8 |
| COc1cc(/C=N/NC(=O)c2nnn(-c3nonc3N)c2C)ccc1OCc1ccc(Cl)cc1 | 39 | 20.6 |
| O=C(NC(=S)Nc1ccc(Cl)cn1)c1cccs1 | 79.4 | 76.3 |
| O=C1c2ccccc2NC(c2ccccc2)N1/N=C/c1ccccc1 (configuration not stated) | 52.5 | 40.1 |
| CCOc1ccc(OCC(=O)N(CCC2=CCCCC2)c2c(N)n(Cc3ccccc3)c(=O)[nH]c2=O)cc1 | 48.6 | 1.7 |
| CC(C)(C)c1ccc(-c2noc(CCC(=O)N3CCOCC3)n2)cc1 | 66.5 | 64.2 |
| O=C(c1ccc2c3n(nc2c1)-c1ccccc1CO3)N1CCCCC1 | 79.2 | 78.4 |
| COc1ccc2nc(N3C(=O)CNC3=S)sc2c1 | 51.8 | 49.4 |
| Cn1c(N)c(C(=O)COC(=O)c2cc(S(=O)(=O)N3CCOCC3)ccc2F)c(=O)n(C)c1=O | 90.6 | 93.8 |

| Compound | activity [1] [%] | activity [2] [%] |
| --- | --- | --- |
| COc1cccc(/C=N/Nc2nn3cnnc3c3ccccc23)c1 | 62 | 61.4 |
| O=C(NCc1cccnc1)/C(=C\c1ccc(-c2ccc(Cl)c(Cl)c2)o1)S(=O)(=O)c1ccccc1 | 98.1 | 99.2 |
| CCc1ccc([C@H]2[C@@H]3C(=O)C[C@@H]4C(=O)N(c5ccccc5)C(=O)[C@@H]4[C@@H]3CN2S(=O)(=O)c2ccc(C)cc2)cc1 | -4.35 | -7.2 |
| CC(C)(C)c1csc(NC(=O)Nc2ccccc2)n1 | 41.3 | 50 |
| COc1ccc(C2C(C(=O)N3CCN(c4ccccc4)CC3)c3ccccc3C(=O)N2C)cc1 (configuration not stated) | 69.5 | 66.3 |
| CCC(C)c1ccc(NC(=O)c2cccs2)cc1 (configuration not stated) | 72.8 | 68.1 |
| COc1ccc2c(c1OC)C(=O)N(c1cccc(C)c1)C2 | 66.9 | 57.9 |
| O=c1/c(=C/c2ccccn2)sc2nc3ccccc3n12 | 60 | 14.9 |
| CCC(C(=O)O/N=C(\N)c1ccc(C)cc1)c1ccccc1 (configuration not stated) | 65.2 | 77.5 |
| O=C(NC1=NCCS1)c1cccs1 | -8.57 | -38 |
| CCOc1ccc(OCC)c(NC(=O)C2CCN(c3nn4c(=O)cc(C)nc4s3)CC2)c1 | 82 | 81.3 |
| CCc1cc2c(=O)c(-c3cnn(-c4ccccc4)c3)c(C)oc2cc1OCC(=O)Nc1ccc(F)c(F)c1 | 37.2 | 26.4 |
| O=C1c2ccccc2NC(c2ccc3c(c2)OCCO3)N1c1ccc2c(c1)OCCO2 (configuration not stated) | 44.2 | 51.8 |
| Cc1ccc2nc(-c3sc4nc(C)ccc4c3N)[nH]c2c1 | 23.9 | 7.22 |
| N=NC(=O)c1ccccc1Nc1c(O)[nH]c2ccccc12 | 93.5 | 92.1 |
| CCCCCC(=O)N1C[C@H](n2cc(COC(=O)c3ccccc3)nn2)[C@@H](O)C[C@@H]1c1ccc(Cl)cc1 | 72.6 | 61 |
| CC[C@]12c3[nH]c4ccc(Cl)cc4c3CCN1C(=O)[C@@H](CC(=O)NCc1cccc(C(F)(F)F)c1)C[C@@H]2C(=O)N1CCN(C(=O)c2ccco2)CC1 | 71 | 68.7 |
| CC(C)COCc1ccc(O)c2ncccc12 | 38.6 | 32.1 |
| N#CC1=C(N)N2C(=C(C#N)C1c1cccc(Br)c1)Nc1ccccc12 (configuration not stated) | 55.6 | 61.6 |
| CCn1cc(C(=O)NCC(OC)OC)c(=O)c2cc(S(=O)(=O)N3CCC(C)CC3)ccc21 | 57.3 | 64.5 |
| C/C=C/c1ccc(OCCCNC2CCCC2)c(OC)c1 | 1.5 | -12.4 |
| Cc1ccc(-c2nc3cc(N)ccc3o2)cc1 | 69.2 | 60 |
